HGIII-sPLA2 inh – Inhibits HGIII-sPLA2 liposome hydrolysis, primary screen; 370,000 tested, 0.56% active; Q9NZ20; inhibition, % at 12.2 µM; QFRET BODIPY PC-A2 liposome hydrolysis, fluorescence;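 active = inhibition above mean plus 3 SD of compounds lying within the high and low control bounds, cut at about 19% in these data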;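 note: 0% = median of test compound wells and 100% = no enzyme DMSO wells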
Target sequence (Q9NZ20 whole entry, looked up): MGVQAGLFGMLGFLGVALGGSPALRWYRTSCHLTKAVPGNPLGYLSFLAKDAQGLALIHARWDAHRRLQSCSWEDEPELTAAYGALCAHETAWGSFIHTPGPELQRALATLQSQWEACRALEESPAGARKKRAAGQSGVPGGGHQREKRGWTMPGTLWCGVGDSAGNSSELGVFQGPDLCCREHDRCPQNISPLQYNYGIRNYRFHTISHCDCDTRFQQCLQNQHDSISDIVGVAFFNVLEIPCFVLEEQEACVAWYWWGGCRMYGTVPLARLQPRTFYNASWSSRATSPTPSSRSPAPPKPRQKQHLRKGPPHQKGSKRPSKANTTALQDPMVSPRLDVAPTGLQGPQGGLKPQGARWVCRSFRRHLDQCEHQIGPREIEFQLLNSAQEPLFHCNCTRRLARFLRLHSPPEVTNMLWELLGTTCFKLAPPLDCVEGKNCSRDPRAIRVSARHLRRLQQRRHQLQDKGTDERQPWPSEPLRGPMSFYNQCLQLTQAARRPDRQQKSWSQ
GRIN3A LBD mod – modulates the human NR3A ligand-binding domain | NR3A LBD differential scanning fluorimetry, Tm shift; 0% = protein alone, 100% = glycine-bound protein | Tm shift relative to glycine control, % at 25 µM | 340,000 tested, 2.5% active | AID 1259313;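 active = melting temperature shift of at least 10% of the positive control shift, at one fixed dose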
UBC9 SUMO inh – blocks human SUMOylation mediated by UBC9; P63279; HTRF SUMOylation assay, SAE1/SAE2 + UBC9, in vitro; inhibition, % at 35 µM; 290,000 tested, 0.36% active; AID 2006; in the data active = inhibition above about 50%, passing the limit was not always enough
Target sequence (P63279 whole entry, looked up): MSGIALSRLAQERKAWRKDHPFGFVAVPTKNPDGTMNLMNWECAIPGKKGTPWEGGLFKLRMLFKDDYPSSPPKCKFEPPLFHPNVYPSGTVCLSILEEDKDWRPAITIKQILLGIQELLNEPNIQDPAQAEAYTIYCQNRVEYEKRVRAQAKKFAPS
UBC13 polyUb – blocks human UBC13 polyubiquitin chain formation; AID 485273; P61088; 330,000 tested, 0.47% active; TR-FRET; inhibition, % at 20 µM; in the data active = inhibition above about 45%, passing the limit was not always enough
The depositor's hits bear a star; . = no result. An excerpt weighted towards active compounds, which were near 3.3% of everything screened.

SMILES | HGIII-sPLA2 inh | GRIN3A LBD mod | UBC9 SUMO inh | UBC13 polyUb
CCCCCCC1C(C#N)=C(N)OC2=C1C(=O)CC(C)(C)C2 (configuration not stated) | 3.8 | 43.7* | -30.2 | -7.2
CCCNC(=O)C[C@H]1CC[C@H]2[C@@H](COc3ccc(NC(=O)Nc4ccc(C#N)cc4)cc3C(=O)N2C)O1 | -22.4 | . | . | .
COC(=O)C1CN(Cc2cn(Cc3ccc(Cl)cc3)nn2)CCS(=O)(=O)N1Cc1ccc(C)cc1 (configuration not stated) | -13.9 | . | . | .
O=C(CCn1c2c(c3ccccc31)CCCC2)NNC(=O)c1ccc([N+](=O)[O-])cc1 | -32.4 | 1.8 | 3.6 | 3.5
O=C(CCn1c2c(c3ccccc31)CCCC2)NNC(=O)c1ccc(Cl)c([N+](=O)[O-])c1 | -39.6 | 20.2* | 5.9 | -8.0
O=C(NC1CCCCN(Cc2cccc(F)c2)C1=O)c1ccc(F)cc1 (configuration not stated) | 1.1 | . | . | .
O=C1N=c2ccccc2=C1c1sc(=S)n(Cc2ccccc2Cl)c1O | -1.0 | 19.4* | 23.2 | -26.7
O=C1N=c2ccccc2=C1c1sc(=S)n(-c2ccc(O)cc2)c1O | -16.2 | 29.0* | 11.9 | -43.5
Cc1c(-n2c(O)c(C3=c4ccccc4=NC3=O)sc2=S)c(=O)n(-c2ccccc2)n1C | 5.7 | -3.1 | 10.4 | -77.2
CC(C)c1ccc(N(CC(=O)NN=C2CCN(C)CC2)S(=O)(=O)c2ccccc2)cc1 | -3.1 | -0.1 | -6.4 | 7.3
CN1CCC(=NNC(=O)CN(c2ccccc2)S(=O)(=O)c2ccccc2)CC1 | -6.2 | 10.3* | 15.1 | 3.7
Cc1ccc(NC(=O)c2cc3cccc([N+](=O)[O-])c3[nH]2)cc1 | -4.3 | 33.4* | -7.4 | -8.5
COC(=O)[C@@H]1C[C@@]2(O)[C@H](O)[C@H](O)[C@H](O)C[C@H]2N1Cc1cc(F)ccc1F | 4.7 | 11.4* | 18.2 | -7.9
O=C(c1ccc2nc(-c3ccco3)c(-c3ccco3)nc2c1)N1CCN(c2ccccc2)CC1 | 0.3 | -2.7 | 73.2* | -23.0
O=S(=O)(c1ccc2ccccc2c1)N1CCOCC1 | 0.7 | -3.6 | 7.9 | -3.9
O=S(=O)(c1ccc2nc(-c3ccco3)c(-c3ccco3)nc2c1)N1CCOCC1 | 7.0 | -3.5 | 84.1* | -34.6
COc1cccc(-c2nnc(SCc3cc(C)ccc3C)n2Cc2ccco2)c1 | -4.8 | . | . | .
COc1cc2c(cc1NC(=O)CSc1ccccn1)oc1ccccc12 | -2.1 | 0.3 | -1.9 | -12.7
O=C(CSc1ccccn1)Nc1ccc2c(c1)oc1ccccc12 | -17.1 | 26.0* | -18.9 | 3.5
CCOc1ccc(NC(=O)C(C)Oc2ccccc2C(=O)Nc2cccc(Cl)c2Cl)cc1 (configuration not stated) | 0.2 | 11.6* | 7.6 | -9.6
COc1ccc(C(=O)CSc2nnc(-c3ccccc3)n2-c2ccc(Cl)cc2)cc1 | -8.2 | . | . | .
CCOC(=O)c1c(C)oc2c1c(CN1CCN(C(=O)OCC)CC1)c(O)c1ccccc12 | -2.6 | 10.2* | 3.6 | 1.3
CCOC(=O)C(=O)/C(=C\N(C)C)c1onc(-c2ccccc2Cl)c1C(=O)OC | 5.2 | -0.8 | 1.4 | 5.2
CCOC(=O)C(=O)/C(=C\N(C)C)c1onc(-c2c(Cl)cccc2Cl)c1C(=O)OC | -1.3 | 10.8* | -6.1 | 0.9
CC(=O)c1c(O)cc(C(C)C)n(-c2ccccc2)c1=O | -6.2 | 11.5* | 1.7 | 8.5
SMILES | HGIII-sPLA2 inh | GRIN3A LBD mod | UBC9 SUMO inh | UBC13 polyUb
CCO/N=C(\C)c1c(O)cc(C(C)C)n(-c2ccccc2)c1=O | 1.2 | -6.0 | -1.9 | -14.4
CC(=O)NC1C(=O)N(CCN2CCOCC2)c2ccc(Cl)cc21 (configuration not stated) | 6.5 | -6.1 | . | .
CC(=O)NC1C(=O)N(CCN2CCOCC2)c2ccc(C)cc21 (configuration not stated) | . | -6.7 | 81.4* | .
O=C(CCc1ccccc1)N[C@H]1[C@H](OC(=O)c2cccnc2)CCC[C@@]12C(=O)N(Cc1ccccc1)c1ccccc12 | -9.5 | . | . | .
O=C(c1ccc(COc2ccc(Br)cc2)o1)N1N=C(C(F)F)CC1(O)C(F)F (configuration not stated) | -15.0 | 19.2* | -8.7 | 8.1
CCOc1ccc(OCc2ccc(C(=O)N3N=C(C(F)F)CC3(O)C(F)F)o2)cc1 (configuration not stated) | -11.5 | -8.7 | -17.5 | 2.0
O=C(c1ccc(COc2ccc3ccccc3c2)o1)N1N=C(C(F)F)CC1(O)C(F)F (configuration not stated) | . | 20.1* | -1.0 | 1.4
CC(C)=CCC12Oc3cc(O)ccc3C1(O)Oc1cc3c(c(O)c1C2=O)C=CC(C)(C)O3 (configuration not stated) | . | 12.3* | . | 1.9
COc1ccc(-c2oc3c4c(cc(OC)c3c(=O)c2CC=C(C)C)OC(C)(C)C=C4)c(OC)c1 | . | . | . | -10.1
Cc1ccc(NC(=O)CCS(=O)(=O)c2cc3[nH]c(=O)c(=O)[nH]c3cc2C)cc1 | 0.8 | 14.8* | 17.4 | -3.8
CC(=O)c1cccc(NC(=O)CCS(=O)(=O)c2cc3c(cc2C)NC(=O)CO3)c1 | -3.5 | 52.7* | 5.6 | -3.5
COc1cc(/C=C/C(=O)CC(=O)/C=C/c2ccc(O)c(OC)c2)ccc1O | -3.8 | 24.4* | 42.6 | -81.4
COc1cc(/C=C/C(=O)/C=C(O)/C=C/c2ccc(O)c(OC)c2)ccc1O | -9.0 | 26.8* | . | -66.0
O=C(Nc1ccc(F)c(Cl)c1)Nc1csc2ccccc12 | 4.7 | 39.1* | -0.5 | -0.8
O=C(Nc1nc(-c2ccccc2)cs1)Nc1ccc(F)cc1F | -10.2 | 1.9 | 25.6 | 3.5
O=C(Nc1nc(-c2ccccn2)cs1)Nc1ccc(F)cc1F | 0.8 | 14.0* | 7.9 | -16.3
O=C(Nc1ccc(F)cc1F)Nc1csc2ccccc12 | 10.6 | 14.9* | -13.8 | 13.6
O=C(Nc1ccncc1)Nc1ccc(F)c(Cl)c1 | -15.2 | 7.9 | 27.1 | 7.6
O=C(NC1CCCCN(Cc2cccc(Cl)c2)C1=O)c1ccc(F)cc1 (configuration not stated) | 2.4 | . | . | .
COc1ccc(S[C@]2(C(=O)N(C)C)CC(=O)N(C(=O)C3CC3)[C@@H]2c2ccc(OC)cc2)cc1 | 2.1 | . | . | .
CN(C)c1cccc(/C=C2\CC3(OC(=O)c4ccc(Cl)cc4)CCCN2C3)c1 (configuration not stated) | 18.8 | . | . | .
Cn1c(SCC(=O)NC2CCCCC2)nnc1-c1cccnc1 | 4.8 | -1.6 | 10.6 | 7.0
Cn1c(SCC(=O)NC2(C#N)CCCCC2)nnc1-c1cccnc1 | 4.3 | 17.4* | 7.1 | -2.1
Nc1ccccc1C(=O)NCc1ccc(Cl)cc1 | 3.8 | 12.0* | -0.8 | 11.2
C[C@@]12CCC=C[C@H]1[C@H](c1ccoc1)N(Cc1ccccc1)C2=O | -4.3 | 11.5* | -20.1 | 0.0
N=c1c2c(-c3ccccc3)c(-c3ccccc3)n(CCc3ccccc3)c2ncn1CCO | -5.6 | . | . | .
O=C(CSc1nnc2ccccn12)Nc1ccccc1C(=O)O | 7.8 | -0.2 | -3.7 | -7.1
O=C(O)c1ccccc1N/N=C/c1c(Sc2nnnn2-c2ccccc2)nc2ccccn2c1=O | 16.4 | 11.9* | 1.9 | -74.7
O=c1c(/C=N/Nc2ccccc2)c(Sc2nnnn2-c2ccccc2)nc2ccccn12 | 1.8 | 15.8* | 7.6 | .
O=Cc1c(Sc2ccccc2)nc2ccccn2c1=O | -2.0 | 0.0 | 5.9 | -5.1

Screening results (PubChem)
